Screens from PubChem BioAssay.
Most compounds without a hit are left out; they make up all but 7.4% or so of the library.
ELG1 genotox: genotoxicity induction in ELG1-luciferase HEK293T cells; AID 504466; actives 1.3% (n = 330,000); Potency, µM (doses to about 46 µM), for inactives: at the highest dose activity change, positive = activation, hits mostly activators; HEK293T ELG1-luciferase reporter, luminescence, 16 h; note: % of control where 0% means no effect; nearly all actives have a fitted effect of over 60% in size
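DMSO vehicle served as control against compound-treated ELG1-luciferase HEK293T cells; exposure lasted 16 hr at 37 °C and 5% CO2, followed by ONE-Glo luminescence detection after 30 min.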
Rab9 promoter act: Rab9 promoter activation; Huh7 Rab9 promoter-luciferase reporter, luminescence, 24 h; Potency, µM (highest dose often 9.22 µM), inactives show at the highest dose activation, negative = inhibition, actives largely listed as activators; actives 2.8% (n = 320,000); AID 485297; note: % of control where 0% means no effect; nearly all actives have a fitted effect of over 60% in size
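Huh7 reporter line, Rab9 promoter upstream of luciferase. Compound exposure 24 h at 37 °C in reduced-serum medium with 10% FBS. Read-out: luminescence.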
Luc counter: blocks Kinase-Glo luciferase, a counter-screen artifact | Kinase-Glo luciferase, ATP luminescence, 8 min | Q27757 | actives 0.28% (n = 200,000) | Potency, µM (series often up to 38.3 µM), inactives show at the highest dose activity change, negative = inhibition, usual class: inhibitors | AID 1379; note: % is set by controls: 0 for no effect and ±100 for the full control effect; nearly all actives have a fitted effect of over 60% in size
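Compounds were added to a substrate mix at pH 7.2 (50 mM imidazole, 10 uM ATP, within the enzyme's linear range), followed by Kinase-Glo detection reagent; luminescence was measured after 8 minutes at ambient temperature.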
SMN2 splice enh: enhancers of SMN2 splice variant expression; HEK293 SMN2-luciferase splicing reporter, luminescence, 30-36 h; AID 1458; actives 2.8% (n = 210,000); Potency, µM (series often up to 46.1 µM), without a hit: at the highest dose activity change, positive = activation, actives largely listed as activators; note: % of control where 0% means no effect; nearly all actives have a fitted effect of over 55% in size
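HEK293 cells carry an SMN2 […]–luciferase reporter in which exon 7 inclusion puts luciferase in frame. Cells were plated 10-12 h before compound addition, then incubated 30-36 h at 37C. ONE-Glo luminescence was read; sodium butyrate at 4.5 mM final served as control.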
NPC1 prom act: activates the NPC1 promoter; Huh7 NPC1 promoter luciferase reporter, 24 h; Potency, µM (titrated, usually from 9.22 µM), for inactives: at the top dose activation, actives largely listed as activators; actives 2.4% (n = 320,000); note: % of control where 0% means no effect; nearly all actives have a fitted effect of over 60% in size
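Luminescence from an NPC1 promoter-driven luciferase reporter in stably transfected Huh7 cells was measured after 24 h compound treatment at 37 °C, followed by 10 min ambient incubation with luciferase detection reagent.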
FLuc counter: firefly luciferase modulation, counter-screen for miR-21 project | purified FLuc, Km substrates, luminescence inhibition | Potency, µM (titrated, usually from 57.5 µM), for the others: at the highest dose activity change, negative = inhibition, most hits filed as inhibitors | actives 6.9% (n = 360,000) | AID 588342;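 note: plate controls were vehicle for no effect and reference inhibitor for full effect; nearly all actives have a fitted effect of over 55% in size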
Target sequence (P08659 whole entry, looked up): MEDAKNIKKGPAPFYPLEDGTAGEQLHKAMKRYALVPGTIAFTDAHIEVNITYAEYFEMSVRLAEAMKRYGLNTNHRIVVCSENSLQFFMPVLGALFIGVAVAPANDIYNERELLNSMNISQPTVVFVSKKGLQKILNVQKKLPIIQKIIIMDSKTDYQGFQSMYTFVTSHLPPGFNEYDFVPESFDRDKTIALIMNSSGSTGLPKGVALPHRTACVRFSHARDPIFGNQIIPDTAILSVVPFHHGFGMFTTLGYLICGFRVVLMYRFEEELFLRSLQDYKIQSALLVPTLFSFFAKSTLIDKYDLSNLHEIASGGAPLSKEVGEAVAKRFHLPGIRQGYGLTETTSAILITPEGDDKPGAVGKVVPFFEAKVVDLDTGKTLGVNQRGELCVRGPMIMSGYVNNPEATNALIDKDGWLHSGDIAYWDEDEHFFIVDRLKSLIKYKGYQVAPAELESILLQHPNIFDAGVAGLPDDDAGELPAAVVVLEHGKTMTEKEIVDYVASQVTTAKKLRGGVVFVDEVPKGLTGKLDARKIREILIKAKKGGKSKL
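Purified P. pyralis luciferase (10nM final) with 10uM D-luciferin and 10uM ATP (Km levels) in 50mM Tris acetate pH 7.5, 10mM Mg acetate, 0.01% Tween-20, 0.05% BSA; qHTS 6-point titration, ~60 µM downward; luminescence read.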
* = called active by the depositor; u = inconclusive; x = no result given; [ ] = another dose, or the depositor's remark. Calls come from the whole dose curve; as a rule, active = well fitted curve in the direction sought with a large enough effect; inconclusive = small, poorly fitted or top-dose-only effect, or another doubt; inactive = no such curve, though single readings can be large; an effect the other way counts as inactive or inconclusive. Potency is the fitted concentration of half-maximal effect.

SMILES	ELG1 genotox	Rab9 promoter act	Luc counter	SMN2 splice enh	NPC1 prom act	FLuc counter
CC(C)(C)c1ccc(C(=O)NC(Cc2c[nH]c3ccccc23)C(=O)OCC(=O)c2ccc(Cl)cc2)cc1 (stereo not given)	x	x	x	x	x	-4%
Cc1ccc(NC(=O)CSc2nnc(NC(=O)C3CC3)s2)cc1	u	4%	x	x	1%	0%
Cc1csc(NC(=O)Nc2cccc(Cl)c2)n1	u	u	0%	11µM*	u	5.4µM*
Cc1ccc(CSc2nnc(SCC(=O)N/N=C/c3c(C)nn(-c4ccccc4)c3C)s2)cc1	-13%	u	-1%	9%	u	4.3µM*
Cc1ccccc1/C=N/Nc1nc2ccccc2c(=O)n1O	17%	7%	x	x	13%	15µM*
Brc1ccc(CSc2nnc(-c3ccco3)o2)cc1	18%	8%	-1%	13µM*	-1%	u
Cc1ccc2nc(-c3ccc(NC(=O)COc4c(C)ccc(C)c4C)cc3)sc2c1	x	x	x	u	x	19µM*
Nc1cccc(CCc2nc3cc4ccccc4cc3[nH]2)c1	18µM*	1.6µM*	1%	5.6µM*	27%	19µM*
CN(C)c1ccc(/C=N/OC(=O)Nc2ccccc2Cl)cc1	10%	29%	x	x	5%	24µM*
CCCC(=O)Nc1ccc(-c2nc3cc(C)c(C)cc3o2)c(O)c1	u	2µM*	-1%	35µM*	u	1%
O=C(CCc1nnc(CCCCc2ccccc2)o1)NCCN1CCOC1=O	15%	0%	-2%	x	2%	17µM*
Oc1cc2ccccc2nc1-c1ccccc1Cl	-5%	-3%	x	x	-3%	-14%
CCS(=O)(=O)c1ccccc1C(=O)N1CCN(c2nc3ccccc3s2)CC1	x	x	x	x	x	-4%
Cc1ccc(-n2ncc3c(NCCCc4ccccc4)ncnc32)cc1C	x	x	x	x	x	-10%
O/N=C/c1ccc(OCc2ccccc2)c(Cl)c1	16µM*	3.5µM*	0%	11µM*	u	4.8µM*
Nc1nnc(-c2ccncc2)s1	0%	3%	-5%	24%	-5%	6%
COc1ccc(C2CC(=O)N(Cc3ccc(F)cc3)c3ccccc3S2)cc1OC (stereo not given)	x	x	x	-42%	x	0%
CC(C)(C)c1ccc(C(=O)NC(=O)CSc2n[nH]c(N)n2)cc1	8%	7%	x	x	4%	u
Oc1c(Br)cc(/C=N/Nc2nncc3ccccc23)cc1Br	12%	29%	x	x	u	9.5µM*
CCC(=O)NC(=S)Nc1ccc2oc(-c3ccc(OC)cc3)nc2c1	16µM*	u	0%	7.9µM*	2µM*	-4%
Cc1ccc(C(C)C)c(OCC(=O)Nc2ccc(S(=O)(=O)Nc3onc(C)c3C)cc2)c1	x	x	x	-10%	x	u
CCc1cc2c(=O)[nH]c(N3CCCC3)nc2s1	11%	u	-1%	u	17%	u
Cc1ccc(C(=O)/C=C/Nc2ccccc2C(N)=O)o1	x	x	u	11µM*	x	5.4µM*
CC(Sc1nnc(NC2CCCCC2)s1)C(=O)Nc1ccc2c(c1)C(=O)c1ccccc1C2=O (stereo not given)	4%	u	0%	10µM*	u	u
COc1ccc(CC(=O)NCC(=O)N=Nc2c(O)[nH]c3ccccc23)cc1	1%[9.26 µM]	6%	x	x	2%	2%
CCCCC(CC)C(=O)Nc1cc(C(=O)NCCC)ccc1N1CCC2(CC1)CC(c1cccc(Br)c1)=NO2 (stereo not given)	0%	0%	x	x	-4%	0%
COc1cc(NC(=S)N2CCC(C(O)(c3ccccc3)c3ccccc3)CC2)cc(OC)c1	-3%	-6%	-3%	-79%	-1%	-1%
COc1ccc2cc3cc(C(=O)N4CCN(c5ccccc5F)CC4)oc3nc2c1	x	x	x	1%	x	-11%
